From the supplement of paper PMC10849652
Of roughly 7,900 targets only a part is listed; those with a hit were picked by preference. About 0.6% of all pairs of compound and target were hits.

Tests used:
Assay in all cases: log2 fold change, soluble protein after heating vs DMSO (PISA); higher = thermal stabilisation; K562 cells, 10 uM, 30 min; active = over 0.2 and 3.5 SD of the protein, either way, in both replicates (recomputed)
[1] = compound: C1=CC=C(C=C1)[C@H](COC2=CC3=C(C=C2)NC(=O)N3)NC(=O)C4=CC=CN(C4=O)CC5=CC(=C(C=C5)F)F
Summary of the method: (§1)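 K562 cells at 2×10^6 cells/mL were treated for 30 min with 10 μM compound, and aliquots were heated for 3 min over 48°C-58°C before pooling. Extraction used PBS with 0.5% NP-40 at 4°C, and soluble protein was the supernatant after 21,000xg for 90 min, measured by TMTpro 16plex LC-MS/MS with channel sums equalised. Thermal stability values, relative to control samples and from duplicates, are log2 fold changes.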

[2] = compound: CC1=C(SC2=C1C(=N[C@H](C3=NN=C(N32)C)CC(=O)N)C4=CC=C(C=C4)Cl)C
Summary of the method: as §1

[3] = compound: CC1=C2C(=CC=C1)N=C(N(C2=O)C3=CC=CC=C3C)CN4C=NC5=C(N=CN=C54)N
Summary of the method: as §1

[4] = compound: Cc1sc2c(c1C)C(c1ccc(Cl)cc1)=N[C@@H](CC(=O)OC(C)(C)C)c1nnc(C)n1-2
Summary of the method: as §1

[5] = compound: c1ccc([C@@H]2C[C@H]2NC2CCNCC2)cc1
Summary of the method: as §1

Measured: log2 fold change

F5 (UniProt P12259)
inactive: [1] -0.025 | [2] -0.091 | [3] 0.003 | [4] 0.077 | [5] 0.014

DTWD2 (UniProt Q8NBA8)
Chain of UniProt Q8NBA8 (Q8NBA8 whole entry, looked up): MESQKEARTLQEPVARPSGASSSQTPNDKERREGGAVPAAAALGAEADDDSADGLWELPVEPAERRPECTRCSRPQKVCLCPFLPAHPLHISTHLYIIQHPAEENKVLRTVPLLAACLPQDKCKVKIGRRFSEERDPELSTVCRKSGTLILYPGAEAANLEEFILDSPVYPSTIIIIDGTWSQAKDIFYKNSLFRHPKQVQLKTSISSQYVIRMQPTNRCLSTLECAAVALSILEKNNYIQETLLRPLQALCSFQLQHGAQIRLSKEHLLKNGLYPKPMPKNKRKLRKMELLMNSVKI
inactive: [1] -0.011 | [2] 0.125 | [3] 0.064 | [4] 0.043 | [5] -0.036

CWC27 (UniProt Q6UX04)
Chain of UniProt Q6UX04 (Q6UX04 whole entry, looked up): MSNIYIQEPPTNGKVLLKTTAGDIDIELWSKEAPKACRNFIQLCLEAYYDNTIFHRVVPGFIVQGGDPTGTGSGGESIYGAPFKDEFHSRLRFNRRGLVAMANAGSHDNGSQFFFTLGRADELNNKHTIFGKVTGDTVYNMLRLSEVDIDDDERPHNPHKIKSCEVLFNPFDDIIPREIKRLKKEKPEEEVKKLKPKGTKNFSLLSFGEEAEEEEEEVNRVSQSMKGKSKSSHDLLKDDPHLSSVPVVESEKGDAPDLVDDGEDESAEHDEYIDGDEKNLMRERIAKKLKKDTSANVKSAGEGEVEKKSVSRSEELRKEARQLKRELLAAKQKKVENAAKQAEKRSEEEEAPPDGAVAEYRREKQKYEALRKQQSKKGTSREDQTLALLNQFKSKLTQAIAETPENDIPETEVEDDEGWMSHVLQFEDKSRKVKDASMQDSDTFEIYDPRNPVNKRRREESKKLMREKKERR
inactive: [1] -0.039 | [2] 0.097 | [3] 0.103 | [4] -0.03 | [5] -0.001

FAM118A (UniProt Q9NWS6)
inactive: [1] -0.079 | [2] 0.05 | [3] -0.102 | [4] -0.021 | [5] 0.003

DHX40 (UniProt Q8IX18)
inactive: [1] 0.026 | [2] 0.101 | [3] 0.072 | [4] 0.093 | [5] -0.022

FAM114A2 (UniProt Q9NRY5)
Chain of UniProt Q9NRY5 (Q9NRY5 whole entry, looked up): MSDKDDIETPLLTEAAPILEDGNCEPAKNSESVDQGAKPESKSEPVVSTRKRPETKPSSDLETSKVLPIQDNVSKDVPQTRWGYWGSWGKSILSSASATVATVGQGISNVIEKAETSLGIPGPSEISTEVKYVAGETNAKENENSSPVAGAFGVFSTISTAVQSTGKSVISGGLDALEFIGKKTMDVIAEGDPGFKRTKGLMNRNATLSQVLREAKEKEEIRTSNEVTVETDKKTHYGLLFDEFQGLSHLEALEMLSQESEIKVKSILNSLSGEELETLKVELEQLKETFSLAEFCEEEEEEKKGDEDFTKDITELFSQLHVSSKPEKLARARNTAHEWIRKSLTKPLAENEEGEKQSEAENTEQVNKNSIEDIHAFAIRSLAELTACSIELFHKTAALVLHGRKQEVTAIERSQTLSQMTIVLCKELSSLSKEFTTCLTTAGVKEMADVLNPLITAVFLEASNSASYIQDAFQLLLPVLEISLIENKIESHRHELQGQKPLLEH
inactive: [1] -0.046 | [2] 0.047 | [3] 0.018 | [4] 0.033 | [5] 0.006

EXOC6 (UniProt Q8TAG9)
Chain of UniProt Q8TAG9 (Q8TAG9 whole entry, looked up): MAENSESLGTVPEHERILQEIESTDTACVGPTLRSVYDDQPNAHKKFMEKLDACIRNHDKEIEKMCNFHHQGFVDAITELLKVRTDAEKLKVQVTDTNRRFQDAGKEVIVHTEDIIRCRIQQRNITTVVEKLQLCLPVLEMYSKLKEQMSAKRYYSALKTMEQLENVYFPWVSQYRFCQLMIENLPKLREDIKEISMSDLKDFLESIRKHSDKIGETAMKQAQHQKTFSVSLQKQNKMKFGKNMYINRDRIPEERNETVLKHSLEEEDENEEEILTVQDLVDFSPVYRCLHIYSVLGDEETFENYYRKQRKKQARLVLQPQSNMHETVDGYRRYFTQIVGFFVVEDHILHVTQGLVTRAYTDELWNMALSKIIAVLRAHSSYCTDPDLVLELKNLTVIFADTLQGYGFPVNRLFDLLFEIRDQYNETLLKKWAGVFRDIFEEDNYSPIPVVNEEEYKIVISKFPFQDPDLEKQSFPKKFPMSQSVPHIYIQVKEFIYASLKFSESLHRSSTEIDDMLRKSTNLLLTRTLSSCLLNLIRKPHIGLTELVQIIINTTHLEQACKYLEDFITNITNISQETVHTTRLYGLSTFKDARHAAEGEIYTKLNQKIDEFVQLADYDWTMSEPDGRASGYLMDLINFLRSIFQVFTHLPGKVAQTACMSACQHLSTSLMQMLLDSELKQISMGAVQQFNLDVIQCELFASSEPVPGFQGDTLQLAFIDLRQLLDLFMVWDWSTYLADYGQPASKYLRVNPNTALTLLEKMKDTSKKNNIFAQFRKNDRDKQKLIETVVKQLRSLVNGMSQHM
inactive: [1] -0.088 | [2] -0.006 | [3] 0.072 | [4] 0.031 | [5] -0.069

FAM83D (UniProt Q9H4H8)
inactive: [1] -0.068 | [2] 0.027 | [3] 0 | [4] 0.045 | [5] 0.06

DNAJC1 (UniProt Q96KC8)
Chain of UniProt Q96KC8 (Q96KC8 whole entry, looked up): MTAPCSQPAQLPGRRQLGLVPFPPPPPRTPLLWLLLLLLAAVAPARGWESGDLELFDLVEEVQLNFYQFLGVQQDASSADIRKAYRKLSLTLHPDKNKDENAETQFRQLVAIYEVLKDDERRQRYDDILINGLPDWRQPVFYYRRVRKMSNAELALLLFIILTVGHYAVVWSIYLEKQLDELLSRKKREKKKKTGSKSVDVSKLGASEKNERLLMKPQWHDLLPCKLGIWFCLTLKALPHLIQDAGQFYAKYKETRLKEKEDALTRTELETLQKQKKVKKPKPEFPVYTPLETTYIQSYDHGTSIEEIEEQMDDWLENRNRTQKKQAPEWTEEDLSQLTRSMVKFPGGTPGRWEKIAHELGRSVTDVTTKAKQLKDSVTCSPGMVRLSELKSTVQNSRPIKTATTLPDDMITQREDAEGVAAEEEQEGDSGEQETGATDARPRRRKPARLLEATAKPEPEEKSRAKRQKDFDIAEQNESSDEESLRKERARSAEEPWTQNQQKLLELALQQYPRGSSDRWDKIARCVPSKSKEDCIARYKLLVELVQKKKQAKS
inactive: [1] -0.024 | [2] 0.054 | [3] 0.08 | [4] -0.015 | [5] 0.052

CTSL (UniProt P07711)
Chain of UniProt P07711 (P07711 whole entry, looked up): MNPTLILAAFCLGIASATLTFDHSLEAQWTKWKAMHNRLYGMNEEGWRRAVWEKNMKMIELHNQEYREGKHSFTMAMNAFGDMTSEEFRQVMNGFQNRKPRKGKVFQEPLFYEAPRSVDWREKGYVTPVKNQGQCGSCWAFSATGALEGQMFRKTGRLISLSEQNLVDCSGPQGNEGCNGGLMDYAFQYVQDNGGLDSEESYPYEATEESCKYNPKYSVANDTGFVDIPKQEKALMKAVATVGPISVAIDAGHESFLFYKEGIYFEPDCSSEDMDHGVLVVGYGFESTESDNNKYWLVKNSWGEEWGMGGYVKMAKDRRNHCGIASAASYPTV
inactive: [1] -0.017 | [2] -0.07 | [3] 0.015 | [4] 0.031 | [5] 0.104

DCAF10 (UniProt Q5QP82)
Chain of UniProt Q5QP82 (Q5QP82 whole entry, looked up): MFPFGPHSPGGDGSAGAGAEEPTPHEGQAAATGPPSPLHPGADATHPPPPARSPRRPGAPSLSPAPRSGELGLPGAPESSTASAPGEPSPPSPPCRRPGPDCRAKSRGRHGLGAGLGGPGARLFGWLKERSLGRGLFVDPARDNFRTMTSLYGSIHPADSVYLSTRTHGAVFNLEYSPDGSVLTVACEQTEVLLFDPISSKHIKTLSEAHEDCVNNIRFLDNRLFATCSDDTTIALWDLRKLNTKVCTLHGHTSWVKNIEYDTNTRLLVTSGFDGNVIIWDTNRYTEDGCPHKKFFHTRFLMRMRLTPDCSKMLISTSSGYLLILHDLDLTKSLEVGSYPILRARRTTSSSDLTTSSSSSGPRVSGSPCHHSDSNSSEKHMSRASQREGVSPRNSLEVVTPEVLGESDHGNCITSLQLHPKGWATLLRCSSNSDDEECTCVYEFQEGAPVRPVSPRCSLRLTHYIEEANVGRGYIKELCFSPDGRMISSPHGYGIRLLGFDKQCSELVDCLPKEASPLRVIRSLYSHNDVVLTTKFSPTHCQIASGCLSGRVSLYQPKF
inactive: [1] 0.015 | [2] -0.018 | [3] 0.056 | [4] 0.013 | [5] -0.011

DTYMK (UniProt P23919)
inactive: [1] -0.064 | [2] 0.082 | [3] -0.02 | [4] -0.003 | [5] -0.014

EEF1G isoform 2 (UniProt P26641)
inactive: [1] -0.068 | [2] 0.005 | [3] -0.049 | [4] -0.001 | [5] -0.006

DBT (UniProt P11182)
inactive: [1] -0.003 | [2] -0.004 | [3] 0.012 | [4] 0.062 | [5] 0.007

EXOC7 (UniProt Q9UPT5)
inactive: [1] -0.063 | [2] -0.001 | [3] 0.035 | [4] 0.07 | [5] -0.014

EEF1B2 (UniProt P24534)
Chain of UniProt P24534 (P24534 whole entry, looked up): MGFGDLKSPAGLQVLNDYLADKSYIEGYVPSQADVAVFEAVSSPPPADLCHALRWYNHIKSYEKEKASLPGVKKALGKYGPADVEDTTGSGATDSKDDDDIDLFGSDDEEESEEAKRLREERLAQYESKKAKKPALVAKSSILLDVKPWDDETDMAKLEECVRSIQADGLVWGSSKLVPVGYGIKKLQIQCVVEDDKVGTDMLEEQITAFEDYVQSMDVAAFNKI
inactive: [1] -0.037 | [2] -0.002 | [3] 0.036 | [4] 0.026 | [5] -0.034

FAM117A (UniProt Q9C073)
inactive: [1] -0.004 | [2] 0.057 | [3] 0.027 | [4] 0.01 | [5] 0.012

DNM2 (UniProt P50570)
inactive: [1] -0.023 | [2] 0.044 | [3] 0.078 | [4] -0.027 | [5] -0.036

E2F4 (UniProt Q16254)
Chain of UniProt Q16254 (Q16254 whole entry, looked up): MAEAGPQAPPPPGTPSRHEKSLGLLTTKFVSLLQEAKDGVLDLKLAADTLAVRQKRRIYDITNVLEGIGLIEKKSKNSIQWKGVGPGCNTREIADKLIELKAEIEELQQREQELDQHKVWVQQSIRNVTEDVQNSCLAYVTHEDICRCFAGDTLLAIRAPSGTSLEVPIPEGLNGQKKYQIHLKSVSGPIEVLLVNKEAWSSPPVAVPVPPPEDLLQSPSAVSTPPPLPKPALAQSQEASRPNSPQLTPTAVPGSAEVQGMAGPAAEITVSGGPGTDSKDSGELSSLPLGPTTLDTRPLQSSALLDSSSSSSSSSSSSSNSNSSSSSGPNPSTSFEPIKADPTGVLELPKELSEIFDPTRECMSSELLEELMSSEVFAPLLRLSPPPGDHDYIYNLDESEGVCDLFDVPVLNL
inactive: [1] 0.006 | [2] 0.039 | [3] 0.098 | [4] 0.022 | [5] -0.001

DHRS1 (UniProt Q96LJ7)
inactive: [1] 0.241 | [2] 0.015 | [3] 0.216 | [4] 0.321 | [5] 0.013

EIF4A1 (UniProt P60842)
Chain of UniProt P60842 (P60842 whole entry, looked up): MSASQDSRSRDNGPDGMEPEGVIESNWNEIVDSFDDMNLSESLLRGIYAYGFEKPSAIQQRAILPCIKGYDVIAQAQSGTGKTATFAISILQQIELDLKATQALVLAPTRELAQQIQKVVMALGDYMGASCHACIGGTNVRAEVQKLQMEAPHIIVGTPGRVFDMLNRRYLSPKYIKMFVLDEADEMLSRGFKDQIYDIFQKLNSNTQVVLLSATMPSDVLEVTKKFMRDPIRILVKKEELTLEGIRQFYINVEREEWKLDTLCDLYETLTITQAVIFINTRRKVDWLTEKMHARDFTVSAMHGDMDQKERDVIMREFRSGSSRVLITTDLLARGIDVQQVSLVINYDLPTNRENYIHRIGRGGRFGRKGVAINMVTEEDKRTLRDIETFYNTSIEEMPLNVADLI
inactive: [1] -0.043 | [2] 0.096 | [3] 0.05 | [4] -0.005 | [5] -0.042

DYRK1A isoform 2 (UniProt Q13627)
inactive: [1] -0.062 | [2] 0.059 | [3] 0.085 | [4] 0.026 | [5] 0.011

EXOC5 (UniProt O00471)
inactive: [1] -0.069 | [2] -0.006 | [3] 0.07 | [4] 0.066 | [5] -0.018

DHRS3 (UniProt O75911)
Chain of UniProt O75911 (O75911 whole entry, looked up): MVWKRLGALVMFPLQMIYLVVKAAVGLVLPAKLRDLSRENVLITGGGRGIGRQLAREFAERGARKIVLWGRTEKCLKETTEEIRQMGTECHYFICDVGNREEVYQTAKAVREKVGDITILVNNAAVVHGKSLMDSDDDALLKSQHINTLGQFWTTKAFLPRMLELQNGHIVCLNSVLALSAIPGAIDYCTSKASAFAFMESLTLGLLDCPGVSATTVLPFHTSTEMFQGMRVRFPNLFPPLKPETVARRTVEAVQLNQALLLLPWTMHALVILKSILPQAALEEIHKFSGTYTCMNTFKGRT
inactive: [1] 0.007 | [2] 0.068 | [3] 0.057 | [4] 0.017 | [5] -0.024
